Inconclusive results are not listed. A call without a number means that no potency is given here. Calls of active or inactive are those of the source. Calls follow the shape of the dose curve; as a rule, active = well fitted cell-killing curve with a large enough effect; inconclusive = small, poorly fitted or top-dose-only effect; inactive = flat fitted curve, though single readings scatter.

A short description of this assay: qHTS assay to identify small molecule inhibitors of chordoma cells - UCH-2 (AID 1259356). Conditions: UCH-2 chordoma viability, CellTiter-Glo ATP luminescence, 48 h; series mostly up to 46.1 µM.
In the case of `O=C(CCCN1CCC(O)(c2ccc(Br)cc2)CC1)c1ccc(F)cc1`, the Potency entry is “inactive”.
As for `C1CCc2nnnn2CC1`, the Potency entry was “inactive”.
Turning to `CCCCc1nc(Cl)c(CO)n1Cc1ccc(-c2ccccc2-c2nn[nH]n2)cc1`, the Potency entry was “inactive”.
As for `CCN(CCCc1ccccc1)CCCc1ccccc1`, the Potency entry was “inactive”.
`CO/N=C1\CN(c2nc3c(cc2F)c(=O)c(C(=O)O)cn3C2CC2)CC1CN` (stereo unspecified): the Potency result is “inactive”.
The same measure for `Nc1ccc(C(=O)O)cc1`: “inactive”.
With `C=C1C(=C/C=C2\CCC[C@]3(C)[C@@H]([C@H](C)/C=C/[C@@H](O)C4CC4)CC[C@@H]23)C[C@@H](O)C[C@@H]1O`, the Potency result was “inactive”.
Turning to `O=S1(=O)c2cccc3cccc(c23)N1CCCN1CCN(c2ccc(F)cc2)CC1`, the Potency entry was “inactive”.
Turning to `CCCCOc1ccc(OCCCN2CCOCC2)cc1`, the Potency result is “inactive”.
The same measure for `NC(=O)CC[C@@H]1NC(=O)[C@H](Cc2ccccc2)NC(=O)[C@H](Cc2ccc(O)cc2)NC(=O)CCSSC[C@@H](C(=O)N2CCC[C@H]2C(=O)N[C@@H](CCCN=C(N)N)C(=O)NCC(N)=O)NC(=O)[C@H](CC(N)=O)NC1=O`: “inactive”.
The same measure for `CC(C)C[C@H]1C(=O)N2CCC[C@H]2[C@]2(O)O[C@](NC(=O)[C@@H]3C=C4c5cccc6[nH]c(Br)c(c56)C[C@H]4N(C)C3)(C(C)C)C(=O)N12`: “inactive”; for `O=C(COc1ccc(Cl)cc1)N1CCN(Cc2ccc3c(c2)OCO3)CC1`: “inactive”; for `C[C@]12CCC(=O)C=C1[C@@H]1C[C@@H]1[C@H]1[C@@H]3[C@@H]4C[C@@H]4[C@@]4(CCC(=O)O4)[C@@]3(C)CC[C@@H]12`: “inactive”.
For `C[C@@H]1CN(CCCn2c3ccccc3c3ccccc32)C[C@H](C)N1` the value was “inactive”; for `CCCSS/C(CCO)=C(\C)N(C=O)Cc1cnc(C)nc1N`, “inactive”; for `NCCc1ccn[nH]1`, “inactive”.

The values above are taken from PubChem BioAssay (NCATS).
